These results are taken from PubChem BioAssay AID1645838 (ICCB-Longwood Screening Facility, Harvard Medical School, 2021).

The assay can be described thus: supercomplex reporter luminescence per Hoechst cell count – Hoechst nuclei count (AID 1645838).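 For all read-outs here: control cybrid cells.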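 For z-score: higher means more mitochondrial supercomplex formation.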 To be noted: Cells, luminescence/Hoechst cell count ratio; for z-score: stronger effect = higher value; for cell count: measured here: cell number, Hoechst nuclei count.
Setting [1] is: library stock concentration (final well concentration not given) 80 uM.
Setting [2] is: library stock concentration (final well concentration not given) 400 uM.
Setting [3] is: library stock concentration (final well concentration not given) 2 mM.
Where [4] appears, read: library stock concentration (final well concentration not given) 10 mM.
Setting [5] is: library stock concentration (final well concentration not given) 46 uM.
Where [6] appears, read: library stock concentration (final well concentration not given) 278 uM.
The mark [7] stands for this setting: library stock concentration (final well concentration not given) 1.67 mM.

In all, about 2,000 compounds went through this assay and about 100 (5%) were called active. Cut-off read from the data, not from the text of the source: active = z-score above about 2; inactive = the rest. This excerpt belongs to a sample that is enriched for actives.

Regarding `Cc1ccc(C(=O)NCCCCCC(=O)Nc2ccccc2N)cc1`, the z-score was 0.128 (inactive) under setting [1], 0.271 (inactive) under setting [2], 0.708 (inactive) under setting [3] and 4.86 (active) under setting [4]. For the same compound, the cell count reads like this: under setting [1], 5180; under setting [2], 5260; under setting [3], 4840; under setting [4], 3070.
`CN(C)c1ccc(C(=O)NCCCCCC(=O)NO)cc1`: the z-score was 0.156 (inactive) and the cell count amounted to 5320.
The like results for `Cc1ccc(NC(=O)CCCCCC(=O)Nc2ccccc2N)cc1` were, in that order, 1.29 (inactive) and 4790.
For `CN(C)c1ccc(C(=O)NCCCCCCC(=O)NO)cc1` the same measures were 6.25 (active) and 3650.
Turning to `CCOC(=O)NCCCC(=O)NCCc1ccccc1`, the z-score reads like this: under setting [5], -0.07 (inactive); under setting [6], -0.00876 (inactive); under setting [7], -0.143 (inactive); under setting [4], -0.14 (inactive). The cell count is 5970 under setting [5], 5710 under setting [6], 5220 under setting [7] and 5550 under setting [4].
For `CCCCC[C@H](O)/C=C/[C@@H]1[C@@H](CCCCCCC(=O)O)[C@H](O)C[C@@H]1O`, the z-score is -0.12 (inactive) and the cell count turned out to be 5440.
For `CC(C)CC[C@@H](O)[C@@H](C)C1CCC2C3CC=C4C[C@@H](O)CC[C@]4(C)C3CC[C@@]21C` (stereo not given in full) the same measures were -0.379 (inactive) and 5080.
For `COC(=O)CCC[C@H](O)[C@H](O)CO` the same measures were -0.313 (inactive) and 5480.
The like results for `CCCCCC/C=C\CCCC(=O)CC(=O)N[C@H]1CCOC1=O` were, in that order, 0.196 (inactive) and 5220.
For `CCCCC(C)(C)[C@H](O)/C=C/[C@H]1[C@H](O)CC(=O)[C@@H]1CCCCCCC(=O)O`, the z-score was -0.22 (inactive) and the cell count amounted to 5310.
Take `O=C(O)c1cc(C(F)(F)F)ccc1N1CCC(OCc2ccccn2)C1` (stereo not given): the z-score under setting [1] is -0.188 (inactive), the z-score under setting [2] is -0.142 (inactive), the z-score under setting [3] was -0.236 (inactive) and the z-score under setting [4] is -0.254 (inactive). Moreover, the cell count runs as follows: under setting [1], 6080; under setting [2], 6070; under setting [3], 6240; under setting [4], 5970.
Turning to `CCCCC[C@H](O)/C=C/[C@H]1CCC(=O)[C@@H]1C/C=C\CCCC(=O)O`, the z-score is 0.602 (inactive) and the cell count was 5430.
Take `Cc1c(Cc2ccc3ccccc3n2)c2cc(F)ccc2n1CC(=O)O`: the z-score runs as follows: under setting [1], -0.574 (inactive); under setting [2], -0.436 (inactive); under setting [3], -0.171 (inactive); under setting [4], -0.183 (inactive). In addition, the cell count by setting is: under setting [1], 6030; under setting [2], 6070; under setting [3], 6110; under setting [4], 5700.
In the case of `CCC(NC(=O)c1c(C)c(-c2ccccc2)nc2ccccc12)c1ccccc1` (stereo not given), the z-score under setting [1] was -0.542 (inactive), the z-score under setting [2] is -0.315 (inactive), the z-score under setting [3] is -0.402 (inactive) and the z-score under setting [4] was -0.409 (inactive). Besides, the cell count runs as follows: under setting [1], 7010; under setting [2], 6770; under setting [3], 6520; under setting [4], 5870.
Regarding `Cc1c(-c2ccc(-c3ccccc3F)cc2)nc2ccc(F)cc2c1C(=O)O`, where the note is “library stock 10 mM”, the outcome was “inactive; censored for cell count”. In addition, the z-score under setting [1] was -0.011 (inactive), the z-score under setting [2] is 9.53 (active) and the z-score under setting [3] is 9.71 (active). The cell count is, setting by setting: under setting [1], 5350; under setting [2], 2330; under setting [3], 1790.
Turning to `O=C(O)CCC/C=C/C[C@@H]1[C@@H](CC[C@@H](O)CCc2ccccc2)[C@H](O)C[C@@H]1O`, the z-score is -0.13 (inactive) and the cell count was determined as 5360.
In the case of `Nc1ccccc1NC(=O)CCCCCCC(=O)Nc1ccccc1`, the z-score was 0.265 (inactive) and the cell count was determined as 5570.
The like results for `CC(C)(C)C(=O)Nc1ccccc1` were, in that order, -0.189 (inactive) and 5010.
As to `O=C(CCCCCCC(=O)Nc1ccccc1)NO`, the z-score was 0.328 (inactive) and the cell count stood at 5300. Moreover, the outcome (library stock 10 mM) was “inactive; censored for cell count”. Under setting [1], the z-score was 0.428 (inactive) and the cell count came to 5490. Under setting [2], the z-score is 2.1 (active) and the cell count amounted to 4770. Besides, under setting [3], the z-score is 10.2 (active) and the cell count turned out to be 3220.
Turning to `CCCCCCCCCCCCCCCCSC[C@H](COP(=O)([O-])OCC[N+](C)(C)C)NC(=O)CCCCCCCCCCCCCCC`, the z-score was -0.387 (inactive) and the cell count stood at 5820.
On to `C#CCC(Cc1cnc2nc(N)nc(N)c2n1)c1ccc(C(=O)NC(CCC(=O)O)C(=O)O)cc1` (stereo not given), for which the outcome reads like this: (library stock 278 µM) “inactive; censored for cell count”; (library stock 1.67 mM) “inactive; censored for cell count”; (library stock 10 mM) “inactive; censored for cell count”. Further, under setting [5], the z-score is 1.41 (inactive). Besides, the cell count under setting [5] amounted to 2070.
Turning to `CCCCCCCCCCCCCCC(=O)N[C@H]1CCOC1=O`, the outcome is “inactive; censored for cell count”.
For `CSCCC(NC(=O)C(CC(C)C)NC(=O)CNC(=O)C(NC(=O)C(Cc1ccccc1)NC(=O)C(CO)NC(=O)C(CC(=O)O)NC(=O)[C@H](NC(=O)C(CCCCN)NC(=O)C(N)Cc1cnc[nH]1)C(C)O)C(C)C)C(N)=O` (stereo not given in full), the z-score runs as follows: under setting [1], -0.214 (inactive); under setting [2], -0.449 (inactive); under setting [3], -0.151 (inactive); under setting [4], -0.389 (inactive). Also, the cell count reads like this: under setting [1], 6630; under setting [2], 6610; under setting [3], 6500; under setting [4], 6040.
Consider `Cn1ncnc1C1c2n[nH]c(=O)c3cc(F)cc(c23)NC1c1ccc(F)cc1` (stereo not given), for which the outcome (library stock 10 mM) was “inactive; censored for cell count”. The z-score is, setting by setting: under setting [1], 1.87 (inactive); under setting [2], 3.69 (active); under setting [3], 6.89 (active). For the same compound, the cell count under setting [1] amounted to 3700, the cell count under setting [2] worked out at 2650 and the cell count under setting [3] was found to be 1700.
In the case of `CC#C[C@]1(O)CC[C@@H]2[C@@H]3CCC4=CC(=O)CCC4=C3C(c3ccc(N(C)C)cc3)C[C@@]21C` (stereo not given in full), the z-score by setting is: under setting [1], -0.535 (inactive); under setting [2], -0.414 (inactive); under setting [3], -0.596 (inactive); under setting [4], -0.985 (inactive). Also, the cell count under setting [1] was determined as 5620, the cell count under setting [2] was found to be 5640, the cell count under setting [3] is 5480 and the cell count under setting [4] stood at 4850.
Turning to `Cc1cc(C)cc(NC(=O)Nc2ccc(S(N)(=O)=O)cc2)c1`, the z-score reads like this: under setting [1], -0.282 (inactive); under setting [2], -0.269 (inactive); under setting [3], -0.436 (inactive); under setting [4], -0.561 (inactive). Besides, the cell count runs as follows: under setting [1], 5270; under setting [2], 5260; under setting [3], 5280; under setting [4], 5230.
Consider `CCCCC[C@@H](O)CC[C@H]1[C@H](O)CC(=O)[C@@H]1CCCCCCC(=O)O`, for which the z-score is 0.414 (inactive) and the cell count was found to be 5360.
The like results for `CCCCCC(=O)CC[C@H]1[C@H](O)CC(=O)[C@@H]1CCCCCCC(=O)O` were, in that order, 3.62 (active) and 3870.
The like results for `CCCCCC(=O)CC[C@H]1[C@H](O)CC(=O)[C@@H]1C/C=C\CCCC(=O)O` were, in that order, 0.0242 (inactive) and 5260.
